Experimental data from PubChem BioAssay (NCI).
The panel holds about 83,000 compounds, 20% with a hit somewhere; the sample as a whole holds those more often.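 Single-dose data. Exposure time 48 hours. Values below 10 considered active.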 A number with no mark means an inactive call. Activity calls are given as the source filed them.

Columns and labels:
Assay in all cases: NCI-60 one-dose screen, 48 h (100 = growth as untreated, 0 = no growth, -100 = all killed)
HCT-15 colon = conditions: 10 µM unless noted
HT29 colon = conditions: 10 µM unless noted
SNB-75 CNS = conditions: 10 µM unless noted
SNB-19 CNS = conditions: 10 µM unless noted
U251 CNS = conditions: 10 µM unless noted
PC-3 prostate = conditions: 10 µM unless noted
SK-MEL-5 melanoma = conditions: 10 µM unless noted
LOX IMVI melanoma = conditions: 10 µM
SK-MEL-28 melanoma = conditions: 10 µM unless noted
SK-MEL-2 melanoma = conditions: 10 µM unless noted
EKVX NSCLC = conditions: 10 µM unless noted
SN12C renal = conditions: 10 µM unless noted
UO-31 renal = conditions: 10 µM unless noted
TK-10 renal = conditions: 10 µM unless noted
ACHN renal = conditions: 10 µM unless noted
CAKI-1 renal = conditions: 10 µM unless noted
A498 renal = conditions: 10 µM unless noted
MOLT-4 leukemia = conditions: 10 µM unless noted
CCRF-CEM leukemia = conditions: 10 µM unless noted

SMILES	growth (HCT-15 colon) [%]	growth (HT29 colon) [%]	growth (SNB-75 CNS) [%]	growth (SNB-19 CNS) [%]	growth (U251 CNS) [%]	growth (PC-3 prostate) [%]	growth (SK-MEL-5 melanoma)	growth (LOX IMVI melanoma) [%]	growth (SK-MEL-28 melanoma) [%]	growth (SK-MEL-2 melanoma) [%]	growth (EKVX NSCLC) [%]	growth (SN12C renal) [%]	growth (UO-31 renal) [%]	growth (TK-10 renal) [%]	growth (ACHN renal) [%]	growth (CAKI-1 renal)	growth (A498 renal)	growth (MOLT-4 leukemia)	growth (CCRF-CEM leukemia)
CC(C)NC(=O)OCc1c(COC(=O)NC(C)C)c(-c2ccc(Cl)cc2)n2c1CCC2	58.4	56	34.1	57.9	49	68.2	68.1%	30.5	84.7	94.4	76.6	38.2	50.6	57.6	11.1	6.56% (active)	44.5%	21.9%	–
Nc1ncc([N+](=O)[O-])cn1	108	81.2	99.1	95.6	96.2	88.7	94.6%	99.7	103	93.1	105	101	90	94.5	109	–	87.8%	105%	98.4%
O=C1Nc2ccccc2/C1=C\c1ccccc1O	93.3	116	64.9	101	93.5	96.8	92.6%	84.8	97	107	56.4	92.5	51.3	124	85.4	88.6%	105%	74.6%	–
C/C(=N\N=C(/C)c1cccc([N+](=O)[O-])c1)c1cccc([N+](=O)[O-])c1	100	87.9	83.8	80.7	91.1	86.7	94.3%	91.6	101	90.8	–	81.7	92.8	90.8	99.4	99.5%	97.9%	102%	96.5%
OCC1OC(n2ccc3c2ncn2ncnc32)C(O)C1O (stereo unspecified)	26.9	14.2	58.6	50.3	78.6	14.6	45.4%	12.9	92.5	67.7	–	27.5	27.6	22.2	29	43.5%	-5.58% (active)	16.1%	14.1%
CCN(CC)CCCC(C)NC(=S)N/N=C(\C)c1ccccn1 (stereo unspecified)	32.7	35.8	61.9	45.7	37.2	41.1	37.8%	39.3	67.5	83.6	47.7	35.9	14.8	48.4	31.4	20.1%	72.1%	9.05% (active)	–
CCCCNc1ccc(-c2ccc(NCCCC)cc2)cc1	50.6	101	83	77.3	64.2	71.7	-40.7% (active)	25.9	71.5	101	–	81.4	58.8	92	71.1	64.8%	59.7%	68.8%	51.9%
O=S(=O)(O)c1cccnc1	114	117	79.5	96	113	102	103%	108	114	136	93.7	105	109	104	105	–	101%	79.6%	-41.7% (active)
CCCCOC(=O)c1ccccc1O	104	111	85.9	102	100	101	104%	100	113	161	106	107	–	115	104	107%	129%	117%	-71.6% (active)
NNc1ncccn1	106	91.8	80.2	111	102	106	115%	96.9	106	90.2	102	103	83.5	92.2	105	–	91.7%	–	109%
CC(C)c1ccc(C(=O)OCCCl)cc1	94	109	94	91.1	101	106	100%	97.1	92	–	102	99.3	92.6	94.6	94.5	383%	92.7%	100%	107%
COC(c1ccc2c(c1)OCO2)C(C)Br (stereo unspecified)	103	88.8	76.6	101	96.9	69.3	104%	92.3	103	101	90.3	100	91.8	85.8	–	83.7%	95.6%	91.6%	93.3%
COc1cc(OC)c(NC(=O)C(Sc2nc(C)cc(C)c2C#N)c2ccccc2)cc1Cl (stereo unspecified)	97.7	107	27.4	94.1	87.3	102	102%	89.6	105	–	–	98.5	–	96.3	85.8	94.6%	111%	90.9%	99.4%
C=C1C(=O)C2CCC1C2 (stereo unspecified)	99.8	102	103	107	109	105	105%	106	119	101	109	104	82.2	109	112	101%	93.7%	94.7%	–
CC(C)(C)CC1(C)NC(=O)NC1=O (stereo unspecified)	110	107	83.8	110	111	106	108%	102	116	166	108	110	100	125	109	–	120%	93.2%	-59.7% (active)
C1=NCCc2ccccc21	107	117	76.4	109	92.9	87.7	95.3%	100	110	99.7	–	102	84.3	119	101	99.7%	59.9%	101%	96.8%
CC(C)C1CCC(C)C(O)C1 (stereo unspecified)	107	105	91.1	99.6	89	89	105%	99.6	110	94.2	102	96.3	–	99.2	104	98%	92%	113%	96.1%
Oc1ccc(CCC2CCNc3ccccc32)cc1 (stereo unspecified)	83.2	93.7	76.6	87.2	71.5	60.7	58%	81.1	94.4	86.7	53.5	86	78.9	93.2	66.9	–	69.2%	84.8%	69.1%
